According to PubChem BioAssay (NCATS):
Inconclusive results are not listed. Activity calls are given as the source filed them. Unless noted, calls follow the shape of the dose curve; as a rule, active = well fitted curve in either direction with a large enough effect (not every such curve was filed as active); inconclusive = small, poorly fitted or top-dose-only effect, or another doubt; inactive = flat fitted curve, though single readings scatter.

Tests used:
[1] = AP1 Signaling Pathway (AID 357); details: ME-180 AP-1-bla reporter, EGF-induced, beta-lactamase ratio, 5 h; at 7.69 µM (top of the series) unless noted;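 also: ME-180 reporter cells stimulated with EGF at its EC50 level; % is scaled to controls: 0 for no effect and ±100 for the full control effect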
Method in brief: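 Read-out was the 460nm/530nm emission ratio (excitation 405nm) after CCF4 loading for 2.5 hours at room temperature. Cells carried an AP-1-driven beta-lactamase reporter, were stimulated with EC50 EGF plus compound for 5 hours, and AC50 values came from titrations.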

[2] = NFAT Signaling Pathway (AID 444); details: Jurkat NFAT-bla M1, carbachol, beta-lactamase ratio, 5 h; at 7.69 µM (top of the series) unless noted;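 also: carbachol stimulus at about its EC50 of 1 µM final; % is scaled to controls: 0 for no effect and ±100 for the full control effect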
Method in brief: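 Jurkat cells carrying an NFAT-driven β-lactamase reporter and co-transfected muscarinic M1 receptor were treated with compound plus carbachol (1 uM final, an EC50 level) for 5 h at 37 °C. CCF4 loading followed for 1 h at RT; 460/530 nm ratio gave %activity.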

[3] = Stat Signaling Pathway (AID 446); details: ME-180 SIE beta-lactamase reporter, IL-6 stimulated, 5 h; at 7.69 µM (top of the series) unless noted;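 also: ME-180 cervical cancer cells given 40 pM IL-6 alongside compound; SIE-controlled beta-lactamase reporter measured as 460/530 nm FRET emission ratio; % is scaled to controls: 0 for no effect and ±100 for the full control effect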
Method in brief: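 FRET read-out (405 nm excitation, 460/530 nm emission) of a beta-lactamase reporter under a STAT-inducible element in ME-180 cervical carcinoma cells. Cells with compound receive 40 pM IL-6 for 5 h. Values are normalised to AC90 stimulation and AC90 JAK-inhibitor controls.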

[4] = target: Glucocorticoid receptor (Homo sapiens) (UniProt P04150); experiment: GR-EFC Redistribution (AID 451; calls by dose curve; also: potency is read from the fitted curve at half-maximal effect); details: CHO-K1 GR-EFC translocation, beta-gal luminescence, 2 h
Sequence of Glucocorticoid receptor (Homo sapiens) (P04150 whole entry, looked up, the tested form may be a part): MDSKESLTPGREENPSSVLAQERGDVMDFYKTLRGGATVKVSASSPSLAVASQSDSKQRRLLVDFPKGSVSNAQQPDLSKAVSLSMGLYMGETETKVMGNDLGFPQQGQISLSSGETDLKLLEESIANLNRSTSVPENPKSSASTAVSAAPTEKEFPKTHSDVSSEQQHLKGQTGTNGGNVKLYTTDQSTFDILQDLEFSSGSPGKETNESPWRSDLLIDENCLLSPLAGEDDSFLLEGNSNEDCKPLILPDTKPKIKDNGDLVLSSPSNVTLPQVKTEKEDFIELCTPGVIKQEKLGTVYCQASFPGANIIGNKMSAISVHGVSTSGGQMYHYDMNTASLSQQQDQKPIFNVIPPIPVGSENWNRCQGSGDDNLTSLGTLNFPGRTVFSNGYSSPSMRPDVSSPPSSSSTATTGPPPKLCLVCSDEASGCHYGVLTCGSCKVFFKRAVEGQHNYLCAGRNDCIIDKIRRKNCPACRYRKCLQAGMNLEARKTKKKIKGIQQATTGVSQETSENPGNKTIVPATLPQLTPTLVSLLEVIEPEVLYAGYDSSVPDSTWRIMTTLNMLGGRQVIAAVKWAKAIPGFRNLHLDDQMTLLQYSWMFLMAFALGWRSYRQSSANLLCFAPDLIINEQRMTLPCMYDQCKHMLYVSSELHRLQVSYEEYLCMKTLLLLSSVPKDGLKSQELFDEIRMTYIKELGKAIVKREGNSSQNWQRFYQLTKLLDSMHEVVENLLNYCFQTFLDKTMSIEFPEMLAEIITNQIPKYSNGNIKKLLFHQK
Method in brief: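 CHO-K1 cells stably expressing nuclear-localized β-gal enzyme acceptor and GR fused C-terminally to the enzyme donor fragment; ligand-driven nuclear translocation restores β-gal by complementation. Compounds titrated up to 46 uM final, 2 h at 37 °C; luminescence read.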

[5] = target: Mitogen-activated protein kinase 10 (Mus musculus) (UniProt Q61831); experiment: JNK3 AlphaScreen Assay (AID 530);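 also: kinase came from lysate of stimulated human HepG2 cells; signal reports phosphorylation of biotinylated GST-cJun 1-79 at Ser73 with 10 µM ATP; % is scaled to controls: 0 for no effect and ±100 for the full control effect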
Method in brief: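 Phosphorylation of biotinylated GST-cJun(1-79) at Ser73 is measured by AlphaScreen proximity luminescence. Enzyme is JNK3 in HepG2 lysates activated with interleukin-1beta and tumor necrosis factor alpha; ATP is 10 uM final.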

[6] = target: 3',5'-cyclic-AMP phosphodiesterase 4B (Homo sapiens) (UniProt Q07343); experiment: qHTS Assay for Inhibitors of PDE-IV (AID 607; active = well fitted activation curve with a large enough effect in the main read-out, with a control signal flat, not every such curve was filed as active; also: % of control where 0% means no effect)
Sequence of 3',5'-cyclic-AMP phosphodiesterase 4B (Homo sapiens) (Q07343 whole entry, looked up): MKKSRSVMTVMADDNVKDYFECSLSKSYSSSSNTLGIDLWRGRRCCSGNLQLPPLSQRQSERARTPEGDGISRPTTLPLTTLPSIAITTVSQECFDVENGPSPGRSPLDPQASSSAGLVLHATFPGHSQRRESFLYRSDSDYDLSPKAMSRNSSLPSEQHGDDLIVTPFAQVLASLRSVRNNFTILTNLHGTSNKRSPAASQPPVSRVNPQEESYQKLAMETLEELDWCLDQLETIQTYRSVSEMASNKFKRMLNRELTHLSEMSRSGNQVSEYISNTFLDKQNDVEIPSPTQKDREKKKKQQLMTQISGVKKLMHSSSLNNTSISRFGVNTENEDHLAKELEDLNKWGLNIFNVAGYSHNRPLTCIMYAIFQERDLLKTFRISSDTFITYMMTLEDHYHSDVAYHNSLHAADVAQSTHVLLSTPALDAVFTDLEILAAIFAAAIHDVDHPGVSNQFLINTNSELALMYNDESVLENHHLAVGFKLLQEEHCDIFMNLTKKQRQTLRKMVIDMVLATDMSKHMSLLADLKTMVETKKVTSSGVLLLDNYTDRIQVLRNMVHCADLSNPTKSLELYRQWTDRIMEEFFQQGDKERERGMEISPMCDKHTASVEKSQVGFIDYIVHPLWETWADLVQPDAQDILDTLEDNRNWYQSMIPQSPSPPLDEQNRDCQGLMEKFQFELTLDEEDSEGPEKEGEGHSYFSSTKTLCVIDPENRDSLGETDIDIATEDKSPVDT
Method in brief: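 Cell-based read-out of cAMP via a modified cyclic nucleotide-gated channel and membrane potential dye (535/590 nm) in HEK293 cells expressing PDE4 endogenously. Compounds tested up to 22.9 uM final; 100 uM RO 20-1724 reference.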

[7] = Primary qHTS for small molecule stabilizers of the endoplasmic reticulum resident proteome: Secreted ER Calcium Modulated Protein (SERCaMP) assay (AID 1508630; active = well fitted curve in the direction sought with a large enough effect; an effect the other way counts as inactive or inconclusive; also: % is scaled to controls: 0 for no effect and ±100 for the full control effect)
Method in brief: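 The SH-SY5Y reporter protocol was run at 3 concentrations up to 38.3 uM (primary) or 11 concentrations (follow-up): 16 h compound, 100 nM thapsigargin for 4 h, then extracellular luciferase luminescence.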

[8] = target: Cytochrome P450 1A2 (Homo sapiens) (UniProt P05177); experiment: p450-cyp1a2 (AID 410; calls by dose curve; also: potency is read from the fitted curve at half-maximal effect)
Sequence of Cytochrome P450 1A2 (Homo sapiens) (P05177 whole entry, looked up): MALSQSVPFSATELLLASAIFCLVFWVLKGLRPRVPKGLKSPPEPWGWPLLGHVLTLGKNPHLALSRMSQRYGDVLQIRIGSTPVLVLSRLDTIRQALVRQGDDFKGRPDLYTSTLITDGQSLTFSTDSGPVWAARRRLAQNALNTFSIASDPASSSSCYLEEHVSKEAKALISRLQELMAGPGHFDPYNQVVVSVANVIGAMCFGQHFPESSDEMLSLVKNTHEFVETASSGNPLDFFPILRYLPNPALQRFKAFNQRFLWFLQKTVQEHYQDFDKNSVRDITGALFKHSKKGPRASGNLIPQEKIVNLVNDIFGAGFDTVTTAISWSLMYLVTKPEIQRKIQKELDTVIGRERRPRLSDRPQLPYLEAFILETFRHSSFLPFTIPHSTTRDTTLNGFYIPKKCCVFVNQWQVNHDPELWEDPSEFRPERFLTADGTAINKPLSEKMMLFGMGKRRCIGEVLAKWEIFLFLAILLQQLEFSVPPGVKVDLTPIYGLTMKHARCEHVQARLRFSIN
Method in brief: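 Luminescent demethylation readout: Luciferin-ME (100uM, equal to Km) turned over by 20nM CYP1A2 for 60 min at room temperature after NADPH regeneration addition, following 10 min compound preincubation. Normalization used 57 uM furafylline as full inhibition.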

[9] = target: Cytochrome P450 3A4 (Homo sapiens) (UniProt P08684); experiment: qHTS Assay for Activators of Cytochrome P450 3A4 (AID 885; active = well fitted curve in the direction sought with a large enough effect; an effect the other way counts as inactive or inconclusive; also: nearly all actives have a fitted effect of over 65% in size)
Sequence of Cytochrome P450 3A4 (Homo sapiens) (P08684 whole entry, looked up): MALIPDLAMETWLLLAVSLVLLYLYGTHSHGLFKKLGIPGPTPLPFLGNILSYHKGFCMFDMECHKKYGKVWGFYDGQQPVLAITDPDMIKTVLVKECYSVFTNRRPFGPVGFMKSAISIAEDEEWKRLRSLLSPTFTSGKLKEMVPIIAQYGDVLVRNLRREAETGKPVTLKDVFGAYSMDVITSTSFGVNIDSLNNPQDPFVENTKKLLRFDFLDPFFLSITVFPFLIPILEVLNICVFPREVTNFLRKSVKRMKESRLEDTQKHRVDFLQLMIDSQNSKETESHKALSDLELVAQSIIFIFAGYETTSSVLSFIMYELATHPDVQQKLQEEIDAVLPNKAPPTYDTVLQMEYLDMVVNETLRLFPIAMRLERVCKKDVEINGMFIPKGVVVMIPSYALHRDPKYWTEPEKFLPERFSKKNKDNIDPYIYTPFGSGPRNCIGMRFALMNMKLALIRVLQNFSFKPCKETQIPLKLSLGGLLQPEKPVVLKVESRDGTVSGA
Method in brief: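 Luminescent readout of luciferin formed from 25 uM Luciferin-PPXE (KM level) by 20 nM CYP3A4 in 200 mM KPO4, with 60 min NADPH-driven reaction at room temperature after 10 min compound exposure. Ketoconazole (57 uM) defined 100% inhibition.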

[10] = target: Lysosomal acid glucosylceramidase (Homo sapiens) (UniProt P04062); experiment: Glucocerebrosidase-p2 (AID 348; in the data active = potency below about 10 µM; also: potency is read from the fitted curve at half-maximal effect); details: purified GBA, blue fluorogenic substrate, 40 min
Sequence of Lysosomal acid glucosylceramidase (Homo sapiens) (P04062 whole entry, looked up): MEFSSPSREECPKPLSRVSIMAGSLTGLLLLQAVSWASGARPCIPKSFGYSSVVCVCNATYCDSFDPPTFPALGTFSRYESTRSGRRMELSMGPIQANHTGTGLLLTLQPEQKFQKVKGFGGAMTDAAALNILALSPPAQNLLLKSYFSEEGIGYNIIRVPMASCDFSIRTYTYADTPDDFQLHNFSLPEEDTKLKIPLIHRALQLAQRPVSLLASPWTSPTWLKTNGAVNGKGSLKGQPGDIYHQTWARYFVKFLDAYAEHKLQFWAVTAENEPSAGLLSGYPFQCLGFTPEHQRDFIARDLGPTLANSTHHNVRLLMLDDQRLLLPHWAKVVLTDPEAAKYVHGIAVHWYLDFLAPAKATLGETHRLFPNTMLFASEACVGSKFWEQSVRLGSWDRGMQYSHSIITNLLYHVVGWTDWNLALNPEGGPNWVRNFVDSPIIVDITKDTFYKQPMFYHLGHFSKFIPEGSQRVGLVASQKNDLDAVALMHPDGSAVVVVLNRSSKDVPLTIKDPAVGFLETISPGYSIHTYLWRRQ
Method in brief: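 Normal human glucocerebrosidase (0.2 nM) with blue fluorogenic substrate (80 uM final) in citrate/phosphate pH 5.9 with 10mM sodium taurocholate, 0.01% tween-20; 40 min RT, NaOH/glycine stop; fluorescence Ex 365/Em 440; AC50 from a titration from 0.6 nM upwards.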

[11] = target: Glucocorticoid receptor (Homo sapiens) (UniProt P04150); experiment: GR-GFP Redistribution (AID 450;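 active = compounds whose dose series gives a full or clear partial fitted curve of increased nuclear translocation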; also: potency is read from the fitted curve at half-maximal effect); details: U2OS GR-GFP nuclear translocation, laser cytometry, 2 h
[12] = target: Cytochrome P450 2C19 (Homo sapiens) (UniProt P33261); experiment: qHTS Assay for Inhibitors and Substrates of Cytochrome P450 2C19 (AID 899; active = well fitted curve in the direction sought with a large enough effect; an effect the other way counts as inactive or inconclusive; also: % is scaled to controls: 0 for no effect and ±100 for the full control effect; nearly all actives have a fitted effect of over 60% in size)
Sequence of Cytochrome P450 2C19 (Homo sapiens) (P33261 whole entry, looked up): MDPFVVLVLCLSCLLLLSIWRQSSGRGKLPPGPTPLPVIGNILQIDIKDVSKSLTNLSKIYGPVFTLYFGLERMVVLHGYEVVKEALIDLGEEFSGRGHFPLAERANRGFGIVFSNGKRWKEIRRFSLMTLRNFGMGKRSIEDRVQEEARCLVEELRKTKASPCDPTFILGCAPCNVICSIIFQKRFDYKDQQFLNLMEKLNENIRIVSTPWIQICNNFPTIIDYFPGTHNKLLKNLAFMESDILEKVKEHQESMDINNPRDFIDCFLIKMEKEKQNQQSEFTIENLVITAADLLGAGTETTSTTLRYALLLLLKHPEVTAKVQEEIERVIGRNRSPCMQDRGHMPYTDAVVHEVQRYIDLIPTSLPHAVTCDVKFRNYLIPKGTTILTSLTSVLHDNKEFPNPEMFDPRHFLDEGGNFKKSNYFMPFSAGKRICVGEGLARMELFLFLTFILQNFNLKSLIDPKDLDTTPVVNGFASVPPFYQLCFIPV
Method in brief: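 Human CYP2C19 (5nM) with Luciferin-H EGE at 10uM (its KM) in 50mM KPO4 was preincubated with compound for 10 min at 37C. NADPH regeneration started a 60 min 37C reaction. Luciferin was read by luminescence, normalized to 57uM ketoconazole.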

[13] = qHTS Assay for Identification of Small Molecule Agonists for Hypoxia Response Element Signaling Pathway (AID 914; active = well fitted activation curve with a large enough effect in the signal ratio, with a control signal flat, not every such curve was filed as active; the % refers to the signal ratio; also: potency is read from the fitted curve at half-maximal effect; as to activation: % of control where 0% means no effect); details: ME-180 (cervical carcinoma) HRE-bla reporter, beta-lactamase ratio, CoCl2, 17 h; activation: active compounds read high
Method in brief: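 qHTS titration; ME-180 HRE-bla cells; EC50 CoCl2 co-treatment, 17 h at 37 degrees Celsius; CCF4 dye, ex 405nm, em 460nm and 530nm; %Activity from ratio; AC50.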

[14] = target: Cytochrome P450 3A4 (Homo sapiens) (UniProt P08684); experiment: qHTS Assay for Inhibitors and Substrates of Cytochrome P450 3A4 (AID 884; active = well fitted curve in the direction sought with a large enough effect; an effect the other way counts as inactive or inconclusive; also: potency is read from the fitted curve at half-maximal effect; nearly all actives have a fitted effect of over 50% in size)
Method in brief: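 Luminescent readout of luciferin produced by CYP3A4 (20 nM) dealkylation of Luciferin-PPXE, 25 uM (its KM). NADPH-driven reaction ran 60 min at RT after 10 min compound preincubation; data scaled to 57 uM ketoconazole as 100% inhibition.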

[15] = target: Ubiquitin carboxyl-terminal hydrolase 1 (Homo sapiens) (UniProt O94782); experiment: Inhibitors of USP1/UAF1: Pilot qHTS (AID 504865; active = well fitted curve in the direction sought with a large enough effect; an effect the other way counts as inactive or inconclusive;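 also: rhodamine fluorescence freed from ubiquitin-rhodamine substrate followed over time; top concentration of the series differs between compounds; % is scaled to controls: 0 for no effect and ±100 for the full control effect; nearly all actives have a fitted effect of over 35% in size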)
Sequence of Ubiquitin carboxyl-terminal hydrolase 1 (Homo sapiens) (O94782 whole entry, looked up): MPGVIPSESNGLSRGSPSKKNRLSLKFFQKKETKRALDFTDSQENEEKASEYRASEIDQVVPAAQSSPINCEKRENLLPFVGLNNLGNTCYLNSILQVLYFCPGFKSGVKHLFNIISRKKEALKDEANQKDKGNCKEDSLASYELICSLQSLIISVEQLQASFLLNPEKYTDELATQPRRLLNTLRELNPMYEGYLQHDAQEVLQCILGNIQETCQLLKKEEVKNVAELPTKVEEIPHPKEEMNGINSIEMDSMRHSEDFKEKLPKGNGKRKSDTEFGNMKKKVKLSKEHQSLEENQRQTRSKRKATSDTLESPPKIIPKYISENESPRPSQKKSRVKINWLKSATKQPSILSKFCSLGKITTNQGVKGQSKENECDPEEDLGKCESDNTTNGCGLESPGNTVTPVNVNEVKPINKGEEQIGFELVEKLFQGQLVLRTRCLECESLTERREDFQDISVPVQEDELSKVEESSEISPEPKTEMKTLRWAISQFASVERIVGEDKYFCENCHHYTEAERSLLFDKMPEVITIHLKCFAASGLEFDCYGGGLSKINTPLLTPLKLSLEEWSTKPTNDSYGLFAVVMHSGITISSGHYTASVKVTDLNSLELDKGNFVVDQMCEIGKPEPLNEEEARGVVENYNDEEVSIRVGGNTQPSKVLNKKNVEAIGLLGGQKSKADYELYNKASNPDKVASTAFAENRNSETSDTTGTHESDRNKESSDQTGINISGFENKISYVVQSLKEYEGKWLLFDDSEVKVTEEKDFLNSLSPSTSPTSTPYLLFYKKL
Method in brief: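 In 50mM HEPES pH 7.8 containing 0.5mM EDTA, 1mM TCEP, 0.1 mg/ml BSA and 0.01% Tween-20, 1nM USP1/UAF1 is exposed to compound for 15 min, then Ub-Rho (150nM final) is added and fluorescence is read over time.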

Cc1noc(C)c1C(=O)N1CCC2(CCCN(c3ncccn3)C2)CC1
inactive: activity change, negative = inhibition [1] -6.23% | activity change, negative = inhibition [2] 7.66% | activity, negative = inhibition [3] -4.43% | Potency [4] > 46 µM | Potency [5] | Potency [6] | outcome [7]

O=C(c1csnn1)N1CCC2(CC1)CCN(c1ccccn1)CC2
inactive: activity change, negative = inhibition [1] 15.4% | activity, negative = inhibition [3] 4.86% | Potency [4] > 46 µM | Potency [5] | Potency [6] | outcome [7]
active: Potency [8] 25.1 µM

O=S(=O)(c1ccccc1)N1CCC[C@@]2(CCN(c3cccc(-c4ccccc4)c3)C2)C1
active: Potency [8] 15.8 µM
inactive: activity change, negative = inhibition [1] -23.9% | activity change, negative = inhibition [2] -13.7% | activity, negative = inhibition [3] -8.6% | Potency [4] > 46 µM | Potency [5] | Potency [6] | Potency [9] | outcome [7]

O=S(=O)(c1ccccc1)N1CCC2(CCCN(Cc3cc(C(F)(F)F)cc(C(F)(F)F)c3)C2)CC1
inactive: Potency [10] > 11.4 µM | activity, negative = inhibition [3] 5.03% | Potency [4] > 46 µM | Potency [5] | Potency [6] | outcome [7]

CN1CCN(c2ncc3nc(-c4ccc(Cl)cc4)c(=O)n(CCC#N)c3n2)CC1
inactive: Potency [11] > 9.22 µM | Potency [4] > 46 µM | Potency [5] | Potency [6] | Potency [12] | outcome [7]
active: activity change, negative = inhibition [1] 130% [activator] | Potency [8] 15.8 µM | activity change, negative = inhibition [2] 214% [activator]

CN(C)c1ncc2nc(-c3ccccc3)c(=O)n(C3CC3)c2n1
inactive: Potency [10] > 11.4 µM | Potency [11] > 9.22 µM | Potency [4] > 46 µM | outcome [7]
active: Potency [13] 3.16 µM

CCNc1ncc2nc(-c3cc(F)cc(F)c3)c(=O)n(-c3ccccc3)c2n1
active: Potency [13] 2.51 µM
inactive: Potency [10] > 11.4 µM | Potency [11] > 9.22 µM | Potency [4] > 46 µM | Potency [5] | Potency [9] | outcome [7]

c1ccc(CNc2ncncc2-c2ccoc2)cc1
inactive: activity change, negative = inhibition [1] 9.24% | activity change, negative = inhibition [2] 17% | activity, negative = inhibition [3] -8.66% | Potency [11] > 46 µM | Potency [4] > 46 µM | Potency [5] | Potency [6] | Potency [9] | activation [13] 1.1% | Potency [15] | outcome [7]
active: Potency [8] 5.01 µM | Potency [14] 2 µM

CCNc1ncc2nc(-c3cc(F)cc(F)c3)c(=O)n(-c3ccc(OC)cc3)c2n1
inactive: Potency [10] > 11.4 µM | Potency [11] > 9.22 µM | Potency [4] > 46 µM | Potency [6] | Potency [9] | outcome [7]
active: Potency [13] 0.398 µM
